Compounds without any hit were thinned out: in the full panel of roughly 83,000, 20% have a hit.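 Single-dose data. Exposure time 48 hours. Values below 10 considered active.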 Values without a mark were called inactive. The source made the active and inactive calls.

Some test systems named below: HCT-15 colon; HT29 colon; SNB-75 CNS; SNB-19 CNS; U251 CNS; PC-3 prostate; SK-MEL-5 melanoma; UACC-62 melanoma; LOX IMVI melanoma; SK-MEL-28 melanoma; SK-MEL-2 melanoma; EKVX NSCLC; SN12C renal; UO-31 renal; TK-10 renal; ACHN renal; A498 renal; CCRF-CEM leukemia; MOLT-4 leukemia; CAKI-1 renal.
What all share (assay): NCI-60 one-dose screen, 48 h (100 = growth as untreated, 0 = no growth, -100 = all killed)
Holding throughout (conditions): 10 µM unless noted

As for `O=C(Nc1ccc2c(c1)C(=O)c1ccccc1-2)c1ccccc1`, the growth in the assay on HCT-15 colon was 67.2%; with HT29 colon, 35.8%; in the assay on SNB-75 CNS, 86.6%; in the assay with SNB-19 CNS, 73%; in the assay with U251 CNS, -13.9% (active); in the assay on PC-3 prostate, 92.9%. In addition, the growth in the assay on SK-MEL-5 melanoma is 97.9%; with UACC-62 melanoma, 90.2%; in the assay on LOX IMVI melanoma it was 73.2%; in the assay with SK-MEL-28 melanoma, 105%; with SK-MEL-2 melanoma, 82.4%; with EKVX NSCLC, 97.4%. The growth in the assay on SN12C renal was 56.9%; in the assay with UO-31 renal it was 69.7%; with TK-10 renal, 46.9%; in the assay on ACHN renal it was 63.8%; with A498 renal it was 66.4%; in the assay with CCRF-CEM leukemia it was 101%. Also, the growth in the assay with MOLT-4 leukemia was 97.7%.
As to `Cc1ccc(S(=O)(=O)N2CCN(C(=O)CSc3nc4ccc(C)cc4[nH]3)CC2)cc1`, the growth in the assay with HCT-15 colon is 110%; in the assay with HT29 colon, 117%; with SNB-75 CNS, 109%; in the assay on SNB-19 CNS it was 100%; with U251 CNS, 106%; with PC-3 prostate, 88.3%. Besides, the growth in the assay on SK-MEL-5 melanoma was 116%; in the assay on UACC-62 melanoma, 82.3%; in the assay on LOX IMVI melanoma, 101%; in the assay on SK-MEL-28 melanoma, 85.3%; with SK-MEL-2 melanoma, 5.46% (active); in the assay with EKVX NSCLC, 97%. Also, the growth with SN12C renal is 107%; in the assay on UO-31 renal it was 93.3%; in the assay with TK-10 renal, 129%; in the assay with CAKI-1 renal it was 116%; in the assay on A498 renal, 99.7%; in the assay on CCRF-CEM leukemia it was 94.6%. For the same compound, in the assay on MOLT-4 leukemia, the growth was 74.4%.
`O=C1NC(=O)/C(=C/c2ccc(Cl)cc2Cl)N1`: the growth with HCT-15 colon is 103%; in the assay on HT29 colon, 121%; in the assay with SNB-75 CNS it was 83.7%; in the assay on SNB-19 CNS, 107%; in the assay on U251 CNS, 102%; in the assay with PC-3 prostate, 96.5%. In addition, the growth with SK-MEL-5 melanoma is 108%; in the assay with UACC-62 melanoma it was 102%; in the assay on LOX IMVI melanoma, 97.3%; with SK-MEL-28 melanoma, 109%; in the assay with SK-MEL-2 melanoma, 103%; in the assay on EKVX NSCLC it was 77.4%. Besides, the growth with SN12C renal is 107%; with UO-31 renal it was 80.7%; with TK-10 renal it was 110%; with CAKI-1 renal, 102%; in the assay on CCRF-CEM leukemia it was 92.3%; in the assay with MOLT-4 leukemia, 94.5%.
As to `O=C(NCCCl)NCCN1c2nc3ccccc3cc2Sc2cc3ccccc3nc21`, the growth with HCT-15 colon was 51.9%; in the assay on HT29 colon, 36.2%; in the assay with SNB-75 CNS, -5.93% (active); with SNB-19 CNS, 63.9%; with U251 CNS, 34.8%; in the assay with PC-3 prostate it was 25.3%. The growth in the assay on SK-MEL-5 melanoma was 9.61% (active); in the assay on UACC-62 melanoma it was 47.4%; in the assay with LOX IMVI melanoma, 49.7%; with SK-MEL-28 melanoma it was 86.4%; with SK-MEL-2 melanoma, 40.5%; in the assay with EKVX NSCLC, 54.7%. Also, the growth with SN12C renal was 67.3%; in the assay on UO-31 renal it was -5.97% (active); with ACHN renal, 64.8%; with CAKI-1 renal it was 248%; in the assay with A498 renal, 80.3%; in the assay with CCRF-CEM leukemia it was 20.5%. Further, the growth in the assay with MOLT-4 leukemia is -9.47% (active).
As for `Nc1ccc(Oc2c(F)c(F)c(Oc3ccc(N)cc3)c(F)c2F)cc1`, the growth in the assay on HCT-15 colon was 86.7%; in the assay with HT29 colon it was 108%; in the assay with SNB-75 CNS, 89.5%; in the assay on SNB-19 CNS, 94.8%; in the assay on U251 CNS, 83.3%; with PC-3 prostate, 84.4%. For the same compound, the growth in the assay with SK-MEL-5 melanoma is 111%; with UACC-62 melanoma, 90.9%; with LOX IMVI melanoma, 86.5%; in the assay on SK-MEL-28 melanoma, 115%; with SK-MEL-2 melanoma, 17.5%; in the assay on EKVX NSCLC, 105%. The growth is 103% in the assay on SN12C renal; 63.6% in the assay with UO-31 renal; 101% in the assay with TK-10 renal; 95.6% in the assay with CAKI-1 renal; 111% in the assay on A498 renal; 78.2% in the assay with CCRF-CEM leukemia. The growth with MOLT-4 leukemia was 79.3%.
In the case of `COc1cccc(/C=N/Nc2nc3ccccc3s2)c1OC`, the growth in the assay with HCT-15 colon is 43.1%; in the assay on HT29 colon it was 61.1%; in the assay with SNB-75 CNS, 86.5%; with SNB-19 CNS it was 83.9%; in the assay on U251 CNS, 49.1%; in the assay on PC-3 prostate, 46.3%. Moreover, the growth was 52.6% with SK-MEL-5 melanoma; 66.7% in the assay with UACC-62 melanoma; 47.6% with LOX IMVI melanoma; 97.8% in the assay with SK-MEL-28 melanoma; 81% in the assay with SK-MEL-2 melanoma; 95.7% in the assay with EKVX NSCLC. In addition, the growth is 102% in the assay with SN12C renal; 85.1% in the assay on UO-31 renal; 64.8% in the assay on TK-10 renal; 78.8% in the assay on CAKI-1 renal; 121% with A498 renal; 77% with CCRF-CEM leukemia. For the same compound, the growth in the assay on MOLT-4 leukemia was 74.4%.
Turning to `CCOc1nc(-c2ccco2)n2nc(-c3ccco3)cc2n1`, the growth in the assay on HCT-15 colon was 99.4%; with HT29 colon, 100%; with SNB-75 CNS, 82.9%; in the assay with SNB-19 CNS, 97.3%; in the assay on U251 CNS, 98.3%; in the assay with PC-3 prostate, 105%. For the same compound, the growth in the assay with SK-MEL-5 melanoma was 81.4%; with UACC-62 melanoma, 86.4%; in the assay with LOX IMVI melanoma, 98.4%; in the assay on SK-MEL-28 melanoma, 110%; in the assay with SK-MEL-2 melanoma it was 117%; in the assay with EKVX NSCLC, 95%. Further, the growth in the assay on SN12C renal was 104%; in the assay with UO-31 renal, 91.1%; in the assay with ACHN renal it was 95.5%; with CAKI-1 renal it was 95.9%; with A498 renal it was 83.5%; in the assay on CCRF-CEM leukemia it was 102%. The growth in the assay on MOLT-4 leukemia was 114%.
With `O[N+]1=CC=CCC1=S.On1ccccc1=S.[Zn]`, the growth in the assay on HCT-15 colon was -57% (active); in the assay with HT29 colon, -47.5% (active); in the assay on SNB-75 CNS, -75.3% (active); in the assay on SNB-19 CNS, -93% (active); in the assay with U251 CNS, -86.8% (active); in the assay on PC-3 prostate it was -50.8% (active). Moreover, the growth in the assay with SK-MEL-5 melanoma is -93.5% (active); in the assay with UACC-62 melanoma, -78.3% (active); in the assay with LOX IMVI melanoma, -70.3% (active); in the assay on SK-MEL-28 melanoma it was -87.3% (active); with SK-MEL-2 melanoma it was -67.8% (active); in the assay on EKVX NSCLC, -84.4% (active). The growth in the assay on SN12C renal was -82.4% (active); with UO-31 renal it was -97.9% (active); with ACHN renal, -91.2% (active); with CAKI-1 renal it was -85.6% (active); in the assay on A498 renal, -83.4% (active); in the assay on CCRF-CEM leukemia, -34.5% (active). Moreover, in the assay with MOLT-4 leukemia, the growth was -36.1% (active).
On to `COc1cc(/C=C2\SC(N3CCCCC3)=NC2=O)ccc1OCCCCCCOc1ccc(/C=C2\SC(N3CCCCC3)=NC2=O)cc1OC`, for which the growth is 25.5% in the assay with HCT-15 colon; -13.8% (active) with HT29 colon; 18.8% with SNB-75 CNS; 44% in the assay on SNB-19 CNS; -3.37% (active) in the assay on U251 CNS; 34% in the assay with PC-3 prostate. The growth in the assay on SK-MEL-5 melanoma is 10.3%; in the assay with UACC-62 melanoma, 17.6%; in the assay on LOX IMVI melanoma it was -44.7% (active); with SK-MEL-28 melanoma it was 12.7%; in the assay with SK-MEL-2 melanoma, 2.01% (active); in the assay with EKVX NSCLC, 31.4%. In addition, the growth is 25.3% with SN12C renal; 33.5% in the assay on UO-31 renal; 23.1% in the assay on ACHN renal; 4.5% (active) in the assay on CAKI-1 renal; 7.57% (active) in the assay on A498 renal; 1.05% (active) in the assay on CCRF-CEM leukemia. Further, the growth with MOLT-4 leukemia is 7.46% (active).
For `CC(=O)OCC(=O)[C@@]1(O)CC[C@H]2[C@@H]3CCC4=CC(=O)CC[C@]4(C)[C@@]3(F)[C@@H](O)C[C@@]21C`, the growth with HCT-15 colon is 105%; in the assay on HT29 colon, 114%; in the assay with SNB-75 CNS, 113%; in the assay with SNB-19 CNS, 107%; in the assay with U251 CNS, 111%; in the assay with PC-3 prostate, 93.7%. Besides, the growth is 94.8% with SK-MEL-5 melanoma; 97.3% in the assay with UACC-62 melanoma; 96.6% in the assay with LOX IMVI melanoma; 112% with SK-MEL-28 melanoma; 104% in the assay with SK-MEL-2 melanoma; 88.8% in the assay with EKVX NSCLC. For the same compound, the growth was 84.2% in the assay on SN12C renal; 82.5% with UO-31 renal; 99.2% with TK-10 renal; 98.5% in the assay on ACHN renal; 115% with CAKI-1 renal; 71.7% with CCRF-CEM leukemia. In the assay on MOLT-4 leukemia, the growth is 90.2%.
For `CC[C@H]1CN2CCc3cc(OC)c(OC)cc3C2C[C@@H]1CC1NCCc2cc(OC)c(OC)cc21` (stereo not given in full), the growth in the assay with HCT-15 colon is -18% (active); in the assay on HT29 colon, -14.5% (active); in the assay on SNB-75 CNS, -52.2% (active); with SNB-19 CNS, -6.47% (active); with U251 CNS, -10.2% (active); with PC-3 prostate, -12% (active). Further, the growth in the assay on SK-MEL-5 melanoma is -88.7% (active); in the assay with UACC-62 melanoma it was -82% (active); in the assay with LOX IMVI melanoma it was -27.8% (active); in the assay with SK-MEL-28 melanoma, -14.4% (active); in the assay on SK-MEL-2 melanoma, -70.5% (active); with EKVX NSCLC, -27.4% (active). The growth is -13.1% (active) in the assay with SN12C renal; -37.9% (active) in the assay on UO-31 renal; -16.5% (active) in the assay with ACHN renal; -34.3% (active) in the assay with CAKI-1 renal; -49.9% (active) in the assay on A498 renal; -18% (active) in the assay on CCRF-CEM leukemia. In the assay with MOLT-4 leukemia, the growth is -13.1% (active).
Take `Nc1ccccc1C#Cc1ccccc1C#Cc1ccc(OCCCCCCOc2ccc(C#Cc3ccccc3C#Cc3ccccc3N)cc2)cc1`: in the assay on TK-10 renal, the growth was 141%.
The same measure, in the same setting: next, `CN(C)c1ccc(-c2nc3ncc(Br)cc3o2)cc1`: 140%.

The values are drawn from PubChem BioAssay (NCI).
